Measured values published in PubChem BioAssay AID651958 (The Scripps Research Institute Molecular Screening Center, 2012).
Several values for one entry are separate records, joined by “and”; a condition that tells them apart may be missing. Equal entries are not always repeated. About 2,000 (0.54%) of roughly 370,000 compounds were called active. Cut-off read from the data, not from the text of the source: active = inhibition above about 30%; inactive = the rest. The entries come from a sample that favours actives as a whole.

These molecules were tested on Crimean-Congo hemorrhagic fever virus L polyprotein viral ovarian tumor (vOTU) protease domain (assay: CCHFV vOTU protease inhibitors, primary screen, biochemical, Pep-AMC substrate, fluorescence (AID 651958; note: 0% = vehicle wells with enzyme and 100% = no enzyme wells)). Conditions: at 11.5 µM, active compounds read high.
For NCCN1CCN2C(=O)CN(C(=O)c3ccccc3)CC12 (stereo unspecified), the inhibition was 12.1% (inactive). In the case of Cc1nc(N)nc(SCc2ccc([N+](=O)[O-])cc2)c1N, the inhibition is reported as -13.9% (inactive). With CSCCC(NC(=O)COc1ccccc1)C(=O)N1CCN(c2cccc(C(F)(F)F)c2)CC1 (stereo unspecified) the inhibition was 13.9% (inactive). In the case of Cc1ccc(OCc2nnc(SC/C=C/c3ccccc3)n2Cc2ccco2)cc1, the inhibition is reported as 31.9% (active). With Cc1ccc(C)c(NC(=O)c2cc(-c3cc(C)cc(C)c3O)n[nH]2)c1 the inhibition was -1.49% (inactive). With C=CCn1c(N)cc(=O)nc1SCC(=O)Nc1cccc2ccccc12 the inhibition was -1.46% (inactive). FC(F)(F)c1cc(C(F)(F)F)c2ccc(N3CCN(c4ccccc4)CC3)nc2n1 was tested, and the inhibition was -0.35% (inactive). With Cc1ccc(C)c(NS(=O)(=O)c2ccc(OCC(=O)NCc3cccnc3)cc2)c1 the inhibition was 7.43% (inactive). For Cc1cccc(OCC(=O)Nc2ccc(C(=O)O)cc2NC(=O)COc2cccc(C)c2)c1, the inhibition was 16.7% (inactive). For CCCc1ccc(C(O)c2ncc(-c3cccc(OC)c3)[nH]2)cc1 (stereo unspecified), the inhibition was 23.9% (inactive). In the case of Cc1cc(Cl)c(S(=O)(=O)NCc2cccnc2)cc1OCC(N)=O, the inhibition is reported as -2.02% (inactive). In the case of CCOC(=O)[C@H]1[C@H]2COc3ccccc3[C@@H]2N2C(=O)CN(Cc3ccccc3)C(=O)[C@@]12C, the inhibition is reported as -6.74% (inactive). CCn1c(C)nc2cc(C(=O)NNS(=O)(=O)c3ccc(C)cc3C)ccc21 was tested, and the inhibition was -9.65% (inactive). For CC1CCCN(CC(O)COc2ccc3c(c2)OCO3)C1 (stereo unspecified), the inhibition was 9.88% (inactive). In the case of O=S(=O)(Cc1noc(-c2ccc(OC(F)(F)F)cc2)n1)c1ccc(F)cc1, the inhibition is reported as 2.35% (inactive). In the case of NC(=O)COc1ccc(C23CC4CC(CC(C4)C2)C3)cc1, the inhibition is reported as -6.98% (inactive). For C[C@]12C=CC(=O)C=C1CC[C@@H]1[C@@H]2C(=O)C[C@@]2(C)[C@H]1CC[C@]2(O)C(=O)CO, the inhibition was 0.7% (inactive) and 3.02% (inactive). For CCCc1ccc(OCC(O)CN2CCN(CCO)CC2)cc1 (stereo unspecified), the inhibition was -10.8% (inactive). In the case of CCc1ccc2c(c1)NC(=O)C2(C)Cc1ccc(OC(F)(F)F)cc1 (stereo unspecified), the inhibition is reported as 31.4% (active). In the case of O=C1Cc2ccccc2Sc2ccc(Cl)cc21, the inhibition is reported as 7.8% (inactive). For CCOC(=O)C1C(c2ccc(O)cc2)NC(=O)NC1(O)C(F)(F)F (stereo unspecified), the inhibition was -18.4% (inactive). With S=C(NCCc1ccccc1)N1CCn2cccc2C1c1ccncc1 (stereo unspecified) the inhibition was 20.5% (inactive). With Cc1ccc(C23CC4CC(CC(C(=O)NCC(=O)O)(C4)C2)C3)cc1 the inhibition was 12.6% (inactive). For Cc1ccc(OC(=O)c2c(C)nn(-c3ccccc3)c2C)cc1, the inhibition was -6.31% (inactive). With Cc1cccc(CN2CCC(n3nccc3NC(=O)c3ccccc3C)CC2)n1 the inhibition was -2.72% (inactive). For Cc1ccc(-n2c(SCC(=O)Nc3cccc4ccccc34)nnc2-c2ccccn2)cc1, the inhibition was -2.55% (inactive). With CCOc1ccc(-c2cn(S(=O)(=O)c3cccc4nsnc34)nc2N)cc1 the inhibition was 7.56% (inactive). With CCc1nc2ccc(C(=O)Nc3ccc(OC)c(OC)c3)cn2c1N(C)C(=O)c1cccc(OC)c1 the inhibition was 7.94% (inactive). In the case of COc1ccc(CCn2c(O)c(C=NCCCn3ccnc3)c(=O)[nH]c2=O)cc1OC, the inhibition is reported as 2.55% (inactive). For CCCCNC(=O)C[C@@H]1C[C@@]2(C(=O)OC)CC(C)(C)CC=C2N(Cc2ccco2)C1=O, the inhibition was 4.7% (inactive). CCC(C)CCN1CCN=C1N(C)C (stereo unspecified) was tested, and the inhibition was 10.6% (inactive). In the case of CC(C)N1CCC(NC(=O)Nc2ccccc2)CC1, the inhibition is reported as -6.34% (inactive). For O=C(COCc1cc(-c2ccc3c(c2)OCO3)on1)N1CCN(c2cccc(Cl)c2)CC1, the inhibition was 7.08% (inactive). With Cc1ccc(S(=O)(=O)/N=C2\C=C(NS(=O)(=O)c3ccc(C)cc3)C(=O)c3ccccc32)cc1 the inhibition was 77.7% (active). For COc1ccc(C(C)=O)cc1CSc1nc2nc(C)cc(C)n2n1, the inhibition was -9.62% (inactive). In the case of N#Cc1c(N)nc2c(c1N)CC(C(F)(F)F)O2 (stereo unspecified), the inhibition is reported as -10.2% (inactive). For COc1ccc(CCC(C)N2CCc3ccccc3C2)cc1 (stereo unspecified), the inhibition was 2.02% (inactive). In the case of Oc1ccc(/C=N/Nc2ccc(C(F)(F)F)cn2)cc1O, the inhibition is reported as 31.3% (active). With COCc1[nH][nH]c(=O)c1C=Nc1ccc(F)cc1F the inhibition was 4.69% (inactive). OCC(CO)(CO)NCc1ccc(-c2ccccc2)cc1 was tested, and the inhibition was -4.11% (inactive). With CN(C)c1ccc(NC(=O)CSc2n[nH]c(-c3ccco3)n2)cc1 the inhibition was 4.49% (inactive). With CCCS(=O)(=O)NC(=O)C1(C)CCCN(C(=O)c2cc(C)on2)C1 (stereo unspecified) the inhibition was -4.97% (inactive). For CN1CCN(c2ccncc2S(=O)(=O)N2CCCC2)CC1, the inhibition was -8.15% (inactive). In the case of COc1ccc(C(=O)OCC(=O)c2ccc(C)c(S(=O)(=O)N3CCOCC3)c2)cc1OC, the inhibition is reported as -12.5% (inactive). CC(C)NC(=O)C1(C)CCCCN1Cc1cccc(C(F)(F)F)c1 (stereo unspecified) was tested, and the inhibition was 0.49% (inactive). O=C1NC(c2ccc(-c3ccccc3[N+](=O)[O-])o2)C(C(=O)c2ccc(Cl)cc2)C(O)(C(F)(F)F)N1 (stereo unspecified) was tested, and the inhibition was 38.5% (active). O=C(Nc1cccc(S(=O)(=O)N2CCCCC2)c1)c1ccc2c(c1)OCO2 was tested, and the inhibition was 30.3% (active). With CCCCNC(=O)C1CCC(=O)N1CCc1ccccc1 (stereo unspecified) the inhibition was 0.15% (inactive). In the case of COC(=O)Cc1ccc(OC2(C)CCN(Cc3ccc4c(c3)OCCO4)C2)cc1 (stereo unspecified), the inhibition is reported as 0.88% (inactive). In the case of CCc1ccc(OC(C)C(=O)Nc2ccc(S(=O)(=O)Nc3cc(C)on3)cc2)cc1 (stereo unspecified), the inhibition is reported as 7.95% (inactive). With CCNC(=S)N1CCN(c2ncccn2)CC1 the inhibition was 43.8% (active). In the case of O=C(O)c1ccccc1/C=N/Nc1ccc(S(=O)(=O)Nc2ccc(Cl)cc2)cc1[N+](=O)[O-], the inhibition is reported as 31.2% (active). For COc1ccc(CN2C(=O)C(CC(=O)NCc3cccc4ccccc34)CC(C(=O)N3CCOCC3)=C2C)cc1 (stereo unspecified), the inhibition was 7.84% (inactive). CCN(CC(=O)Nc1ccccc1C(F)(F)F)C(=O)CSCc1c(C)noc1C was tested, and the inhibition was -9.14% (inactive). O=C1Nc2ccccc2-n2nnnc2C1N1CCN(c2cccc(C(F)(F)F)n2)CC1 (stereo unspecified) was tested, and the inhibition was 32.5% (active). With CSCCC(NS(=O)(=O)c1ccc2c(c1)oc(=O)n2C)C(=O)NC1CCCc2ccccc21 (stereo unspecified) the inhibition was 7.61% (inactive). For CCOC(=O)C1=C(C)c2ccccc2OC1C(=O)OCC (stereo unspecified), the inhibition was 16.2% (inactive). O=C(CCl)NNc1cccc(Cl)n1 was tested, and the inhibition was 2.47% (inactive). For Cc1cc(C)c(S(=O)(=O)NN=C2c3ccccc3[C@H]3Cc4csc[n+]4[C@@H]23)c(C)c1, the inhibition was 82.8% (active). Cc1ccc(NC(=S)NCCN2CCOCC2)cc1 was tested, and the inhibition was 36.5% (active). For CCN(CC)C(=O)[C@@H]1C=C2c3cccc4[nH]c(Br)c(c34)C[C@H]2N(C)C1, the inhibition was 33.8% (active). COC(=O)[C@]12C[C@H](CC(=O)NCc3ccccc3)C(=O)N(CCC3=CCCCC3)C1=C[C@H](C(C)(C)C)O[C@@H]2C was tested, and the inhibition was 24.8% (inactive). With COc1ccccc1NC1=NC(c2ccc(Cl)cc2)N=C(N)N1 (stereo unspecified) the inhibition was 2.38% (inactive). For CC(=O)N(C1=C(Cl)C(=O)c2ccccc2C1=O)c1ccc(C(=O)O)cc1, the inhibition was 99.3% (active). In the case of Cc1ccc([C@H]2C[C@H](O)[C@@H](n3cc(COC(=O)c4ccccc4)nn3)CN2C(=O)C2CCCCC2)cc1, the inhibition is reported as 9.18% (inactive). In the case of CCOC(=O)c1ccc(NC(=O)c2nc[nH]c2C(=O)N[C@@H](CCCCNC(=O)OC(C)(C)C)C(=O)OC(C)(C)C)cc1, the inhibition is reported as 29.6% (active). Cc1ccc(CN2CCCCC(NC(=O)C3CCCCC3)C2=O)cc1 (stereo unspecified) was tested, and the inhibition was 6.33% (inactive). In the case of COc1cccc(CNC(=O)COC(=O)CN2C(=O)NC3(CCCCC3C)C2=O)c1 (stereo unspecified), the inhibition is reported as -7.15% (inactive). In the case of Cc1ccc(S(=O)(=O)N(C)CC(=O)NCCc2c[nH]c3ccccc23)cc1, the inhibition is reported as 1.27% (inactive). With NNC(=O)c1cccc(COCC(F)(F)C(F)F)c1 the inhibition was -1.18% (inactive). With Cc1ccc(NS(=O)(=O)c2ccc(N/N=C/c3ccccc3OCC(=O)O)c([N+](=O)[O-])c2)c(C)c1 the inhibition was 49.3% (active). In the case of C=CCn1c(SCc2cccc(F)c2)nc2cc(C(=O)N3CCC(C(N)=O)CC3)ccc2c1=O, the inhibition is reported as 14.2% (inactive). In the case of COc1ccc(/C=C2\N=C3CCCN3C2=O)cc1, the inhibition is reported as 5.48% (inactive). With CCc1cccc(C)c1N(C(=O)Cn1c(CO)nc2ccccc21)C(C)COC (stereo unspecified) the inhibition was 6.13% (inactive). With COc1ccc(CNS(=O)(=O)c2cc3c4c(c2)CCN4C(=O)CC3)cc1 the inhibition was 9.3% (inactive). In the case of COCCn1c(SCc2nc3cc(OC)c(OC)cc3c(=O)[nH]2)nnc1-c1ccncc1, the inhibition is reported as -3.09% (inactive). With O=C(NC1CCN(C(=S)NCc2ccco2)CC1)c1ccc(F)cc1 the inhibition was 13.2% (inactive). For CC1(C)CC(=O)C(N=Nc2c(F)cccc2F)=C(O)C1, the inhibition was 10.4% (inactive). In the case of COc1ccccc1N=Nc1c(O)[nH]c(=S)[nH]c1=O, the inhibition is reported as 38.1% (active). CC(C)(C)c1ccc(S(=O)(=O)NCC2CCN(C(=O)C(=O)c3cc4ccccc4o3)CC2)cc1 was tested, and the inhibition was 41.9% (active). With Cc1cccc(C)c1NC1=NC(=S)N(c2ccc(N(C)C)cc2)C1(C)C the inhibition was 27.5% (inactive). For CCc1ccc(NC(=O)CN2C(=O)COc3ccc(S(=O)(=O)N4CCCC4)cc32)cc1, the inhibition was -0.54% (inactive). With CCCCC(O)(CCCC)C(=O)NN(C(=O)CCl)c1ccccc1 the inhibition was 8.68% (inactive). In the case of O=C(Cn1cc(C(F)(F)F)ccc1=O)Nc1ccc2c(c1)OCCO2, the inhibition is reported as 8.6% (inactive). Cc1ccc(C)c(OCCC(=O)OCC(=O)NC(=O)NCc2ccccc2)c1 was tested, and the inhibition was 0.04% (inactive). In the case of Cn1cccc1C(=O)NC(=O)COC(=O)Cc1coc2ccc3ccccc3c12, the inhibition is reported as 5.02% (inactive).
